Results filed as inconclusive are left out. Activity calls are given as the source filed them. The calls were made as follows, unless noted: active = hit-call score of the fitted dose curve at least 0.9, where 1 is the maximum; inactive = score below 0.9.
What was measured:
[1] = read-out: Monokine induced gamma interferon (MIG), CXCL9 (gene 4283); assay: BSK_3C_MIG: BioMAP Diversity Plus: 3C Assay for Monokine induced gamma interferon (MIG) Biomarker Activity (AID 2283021); details: primary human endothelial cells (HUVEC); actives raise or lower the signal;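 as to AC50: MIG protein level measured by immunoassay in the treated endothelial cultures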
Method in brief: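 ELISA measurement of MIG in human umbilical vein endothelial cells 24 h after treatment. Cytotoxicity tracked by SRB staining in parallel cultures; gain or loss of signal fitted relative to DMSO.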

[2] = target: human Vitamin D Receptor (VDR), VDR (gene 7421) (UniProt P11473); assay: ATG_VDR_TRANS: Attagene TRANS-FACTORIAL HepG2 Assay for human Vitamin D Receptor (VDR) (AID 2283022; active = hit-call score of the fitted dose curve at least 0.9, where 1 is the maximum)
Method in brief: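 Steps: transfect HepG2 with GAL4-UAS-driven reporter constructs; dose compounds 24 h; isolate RNA, reverse-transcribe, PCR-amplify with 6-FAM-labelled primer extension and HpaI digestion; quantify fragments by capillary electrophoresis relative to DMSO.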

[3] = read-out: Matrix Metallopeptidase 1 (MMP1), MMP1 (gene 4312); assay: BSK_BE3C_MMP1: BioMAP Diversity Plus: BE3C Assay for Matrix Metallopeptidase 1 (MMP1) Biomarker Activity (AID 2283024); details: primary human bronchial epithelial cells; actives raise or lower the signal
Method in brief: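 ELISA measurement of MMP-1 after 24 h compound exposure of primary human bronchial epithelial cells. Changes in either direction fitted relative to DMSO; parallel SRB staining checked overt cytotoxicity.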

[4] = BSK_3C_Vis: BioMAP Diversity Plus: 3C Assay for Morphology Visualization (AID 2283025); details: primary human endothelial cells (HUVEC);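 also: fitted both ways so gain or loss versus DMSO counts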;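 as to AC50: light microscopy image of cell morphology used as background control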
Method in brief: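 Light-microscopy visualization of HUVEC cultures at 24 h post-treatment, with DMSO as baseline for bidirectional fitting.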

[5] = read-out: Pselectin, SELP (gene 6403); assay: BSK_4H_Pselectin: BioMAP Diversity Plus: 4H Assay for Pselectin Biomarker Activity (AID 2283026); details: primary human endothelial cells (HUVEC); actives raise or lower the signal
Method in brief: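 ELISA of surface P-selectin on HUVEC, 24 h after dosing, with parallel SRB staining (0.1% after 10% TCA fixation, 560 nm) for overt cytotoxicity. Activity fitted in both directions relative to DMSO.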

[6] = BSK_4H_SRB: Viability Assessment in the BioMAP Diversity Plus: 4H Assay (AID 2283027); details: primary human endothelial cells (HUVEC);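 also: cells exposed to compound for 24 h before staining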;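 as to AC50: curves fitted both ways versus DMSO so AC50 may be loss or gain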
Method in brief: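 Cytotoxicity readout: sulforhodamine B (0.1%) staining of total protein after 10% TCA fixation, measured at 560 nm in human umbilical vein endothelium at 24 h. DMSO set the baseline; fitting was bidirectional.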

[7] = BSK_BE3C_SRB: Viability Assessment in the BioMAP Diversity Plus: BE3C Assay (AID 2283028); details: primary human bronchial epithelial cells;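 as to AC50: fitted both ways so AC50 may mark signal gain or loss versus DMSO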
Method in brief: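 Cells (human bronchial epithelial, primary) are treated with chemicals, and after 24 h the parallel cultures are fixed in 10% TCA. These are then stained with 0.1% SRB and read at 560 nm. Gain or loss of signal is fitted relative to DMSO.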

[8] = read-out: Urokinase-type plasminogen activator receptor (uPAR), PLAUR (gene 5329); assay: BSK_4H_uPAR: BioMAP Diversity Plus: 4H Assay for Urokinase-type plasminogen activator receptor (uPAR) Biomarker Activity (AID 2283030); details: primary human endothelial cells (HUVEC); actives raise or lower the signal
Method in brief: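 Cell-surface uPAR ELISA signal, measured 24 h after dosing human umbilical vein endothelial cells, was analyzed with bidirectional fitting relative to DMSO. Parallel SRB staining of total protein tracked overt cytotoxicity.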

[9] = read-out: Vascular endothelial growth factor receptor 2 (Homo sapiens) (UniProt P35968); assay: BSK_4H_VEGFRII: BioMAP Diversity Plus: 4H Assay for Vascular endothelial growth factor receptor 2 (VEGFR2) Biomarker Activity (AID 2283031); details: primary human endothelial cells (HUVEC); actives raise or lower the signal
Method in brief: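 ELISA read-out of VEGFRII in primary human umbilical vein endothelium, taken 24 h after chemical treatment. Responses are expressed relative to DMSO, with bidirectional fitting.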

[10] = read-out: Human Leukocyte Antigen - DR isotype (HLADR), HLA-DRA (gene 3122); assay: BSK_BE3C_HLADR: BioMAP Diversity Plus: BE3C Assay for Human Leukocyte Antigen - DR isotype (HLADR) Biomarker Activity (AID 2283032); details: primary human bronchial epithelial cells; actives raise or lower the signal
Method in brief: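 Cell-surface HLA-DR ELISA readout at 24 h after dosing in the BE3C primary human lung bronchial epithelial system; gain or loss of signal against DMSO, with parallel sulforhodamine B staining of total protein for overt cytotoxicity.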

[11] = read-out: Vascular cell adhesion molecule 1 (VCAM1), VCAM1 (gene 7412); assay: BSK_4H_VCAM1: BioMAP Diversity Plus: 4H Assay for Vascular cell adhesion molecule 1 (VCAM1) Biomarker Activity (AID 2283033); details: primary human endothelial cells (HUVEC); actives raise or lower the signal
Method in brief: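 VCAM-1 ELISA read 24 h after chemical dosing of HUVEC in the BioMAP 4H system, with gain or loss of signal fitted relative to DMSO. Parallel SRB staining (560 nm) checked overt cytotoxicity.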

[12] = read-out: Interferon-gamma inducible Protein 10 (IP10), CXCL10 (gene 3627); assay: BSK_BE3C_IP10: BioMAP Diversity Plus: BE3C Assay for Interferon-gamma inducible Protein 10 (IP10) Biomarker Activity (AID 2283034); details: primary human bronchial epithelial cells; actives raise or lower the signal
Method in brief: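 IP-10 quantified by ELISA in human primary bronchial epithelial cell cultures at 24 hours post-dosing. Gain or loss of signal fitted relative to DMSO; parallel SRB staining assessed overt cytotoxicity.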

[13] = read-out: Monokine induced gamma interferon (MIG), CXCL9 (gene 4283); assay: BSK_BE3C_MIG: BioMAP Diversity Plus: BE3C Assay for Monokine induced gamma interferon (MIG) Biomarker Activity (AID 2283035); details: primary human bronchial epithelial cells; actives raise or lower the signal
Method in brief: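 hu bronchial epithelial 1° cells, 24 h cpd; MIG by ELISA; bidirectional fit, DMSO = baseline.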

[14] = read-out: Transforming growth factor beta 1 (TGFb1), TGFB1 (gene 7040); assay: BSK_BE3C_TGFb1: BioMAP Diversity Plus: BE3C Assay for Transforming growth factor beta 1 (TGFb1) Biomarker Activity (AID 2283036); details: primary human bronchial epithelial cells; actives raise or lower the signal
Method in brief: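 ELISA readout of TGF-b1 from human lung bronchial epithelial primary cells, taken 24 h post-treatment. Gain or loss of signal fitted relative to DMSO baseline, with parallel SRB staining for overt cytotoxicity.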

[15] = read-out: Plasminogen activator inhibitor-1 (PAI1), SERPINE1 (gene 5054); assay: BSK_BE3C_PAI1: BioMAP Diversity Plus: BE3C Assay for Plasminogen activator inhibitor-1 (PAI1) Biomarker Activity (AID 2283037); details: primary human bronchial epithelial cells; actives raise or lower the signal
Method in brief: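 PAI-1 was measured by ELISA in human primary bronchial epithelial cultures 24 h after chemical dosing, with cytotoxicity checked by SRB total-protein staining in parallel cultures. Activity was fitted in both directions relative to DMSO.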

[16] = read-out: urokinase plasminogen activator (uPA), PLAU (gene 5328); assay: BSK_BE3C_uPA: BioMAP Diversity Plus: BE3C Assay for urokinase plasminogen activator (uPA) Biomarker Activity (AID 2283038); details: primary human bronchial epithelial cells; actives raise or lower the signal
Method in brief: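 Bronchial epithelial cells (human, primary); chemical 24 h; uPA by ELISA; bidirectional fit vs DMSO. SRB (0.1%, after 10% TCA fixation, 560 nm) in parallel cultures for cytotoxicity.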

[17] = read-out: Urokinase-type plasminogen activator receptor (uPAR), PLAUR (gene 5329); assay: BSK_BE3C_uPAR: BioMAP Diversity Plus: BE3C Assay for Urokinase-type plasminogen activator receptor (uPAR) Biomarker Activity (AID 2283039); details: primary human bronchial epithelial cells; actives raise or lower the signal
Method in brief: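 uPAR levels were measured by ELISA after 24 h compound treatment of primary human bronchial epithelial cells, fitted in both directions relative to DMSO. Parallel SRB staining served as the cytotoxicity read-out.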

[18] = read-out: Interleukin-6 (IL6), IL6 (gene 3569); assay: BSK_CASM3C_IL6: BioMAP Diversity Plus: CASM3C Assay for Interleukin-6 (IL6) Biomarker Activity for (AID 2283040); details: primary human coronary artery smooth muscle cells; actives raise or lower the signal
[19] = BSK_3C_SRB: Viability Assessment in the BioMAP Diversity Plus: 3C Assay (AID 2283023); details: primary human endothelial cells (HUVEC);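 also: fitted both ways against DMSO so a hit may be signal rise or drop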
Method in brief: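 Absorbance at 560 nm of sulforhodamine B-stained (0.1%) total protein served as a cytotoxicity readout in human umbilical vein endothelial cells, 24 h after chemical treatment. Signal was fitted bidirectionally relative to DMSO.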

[20] = read-out: Thrombomodulin, THBD (gene 7056); assay: BSK_3C_Thrombomodulin: BioMAP Diversity Plus: 3C Assay for Thrombomodulin Biomarker Activity (AID 2283029); details: primary human endothelial cells (HUVEC); actives raise or lower the signal
Method in brief: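 ELISA measurement of thrombomodulin on HUVEC surface 24 h after chemical dosing; activity fitted in both directions relative to DMSO vehicle.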

Measured: AC50

Sequence of human Vitamin D Receptor (VDR), VDR (gene 7421) (P11473 whole entry, looked up, the tested form may be a part): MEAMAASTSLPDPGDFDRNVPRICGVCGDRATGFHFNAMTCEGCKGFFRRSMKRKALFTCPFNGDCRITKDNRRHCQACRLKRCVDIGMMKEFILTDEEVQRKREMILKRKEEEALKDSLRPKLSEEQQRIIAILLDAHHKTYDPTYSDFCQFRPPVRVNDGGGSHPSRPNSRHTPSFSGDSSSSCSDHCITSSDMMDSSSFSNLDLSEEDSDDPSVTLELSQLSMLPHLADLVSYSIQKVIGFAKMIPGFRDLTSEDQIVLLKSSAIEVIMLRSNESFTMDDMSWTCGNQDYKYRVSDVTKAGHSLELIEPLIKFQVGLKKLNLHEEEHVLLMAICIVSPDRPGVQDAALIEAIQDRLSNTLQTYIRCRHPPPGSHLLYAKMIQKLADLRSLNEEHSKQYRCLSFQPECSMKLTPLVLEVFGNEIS

CCc1nc(N)nc(N)c1-c1ccc(Cl)cc1
inactive: [1] | [2] | [3] | [4] | [5] | [6] | [7] | [8] | [9] | [10] | [11] | [12] | [13] | [14] | [15] | [16] | [17] | [18]

CC(=O)O
inactive: [1] | [19] | [3] | [4] | [5] | [6] | [7] | [20] | [8] | [9] | [10] | [11] | [12] | [13] | [14] | [15] | [16] | [17] | [18]

CCCCOC(=O)CCCCC(=O)OCCCC
inactive: [1] | [2] | [3] | [4] | [5] | [6] | [7] | [8] | [9] | [10] | [11] | [12] | [13] | [14] | [15] | [16] | [17] | [18]

CC(C)COC(=O)CCCCC(=O)OCC(C)C
inactive: [1] | [2] | [3] | [4] | [5] | [6] | [7] | [8] | [9] | [10] | [11] | [12] | [13] | [14] | [16] | [17] | [18]

NC=O
inactive: [1] | [2] | [3] | [4] | [5] | [6] | [7] | [8] | [9] | [10] | [11] | [12] | [13] | [14] | [16] | [17] | [18]

C/C=C/c1ccc(OC)cc1
inactive: [1] | [19] | [3] | [4] | [5] | [6] | [7] | [20] | [8] | [9] | [10] | [11] | [12] | [13] | [14] | [15] | [16] | [17] | [18]

CC(C)(C)c1ccccc1
inactive: [1] | [2] | [3] | [4] | [5] | [6] | [7] | [8] | [9] | [10] | [11] | [12] | [13] | [14] | [16] | [17] | [18]

CCCCCCC(CCCCCCCCCCC(=O)OCC(COC(C)=O)OC(C)=O)OC(C)=O (stereo unspecified)
active: [10] 10 µM | [12] 11.4 µM | [13] 13.7 µM | [14] 7.57 µM | [16] 13.2 µM
inactive: [1] | [2] | [3] | [4] | [5] | [6] | [7] | [8] | [9] | [11] | [17] | [18]

Cn1cnc2c1c(=O)[nH]c(=O)n2C
inactive: [1] | [19] | [3] | [4] | [5] | [6] | [7] | [20] | [8] | [9] | [10] | [11] | [12] | [13] | [14] | [15] | [16] | [17] | [18]

C#CC(O)C(CC)CCCC (stereo unspecified)
inactive: [1] | [19] | [3] | [4] | [5] | [6] | [7] | [20] | [8] | [9] | [10] | [11] | [12] | [13] | [14] | [16] | [17] | [18]

OCC(O)CO
inactive: [1] | [19] | [3] | [4] | [5] | [6] | [7] | [20] | [8] | [9] | [10] | [11] | [12] | [13] | [14] | [16] | [17] | [18]

Cc1c(C)c2c(c(C)c1O)CCC(C)(COc1ccc(CC3SC(=O)NC3=O)cc1)O2 (stereo unspecified)
active: [1] 34.2 µM | [3] 33.9 µM | [4] 20 µM | [5] 14 µM | [6] 23 µM | [7] 28.4 µM | [8] 28.6 µM | [10] 15.2 µM | [11] 31.8 µM | [12] 14.2 µM | [13] 31.8 µM | [14] 26.2 µM | [16] 15.3 µM | [17] 29.6 µM
inactive: [2] | [20] | [9] | [18]

CC(C)(O)c1ccc(CNC(=O)c2cccnc2Oc2ccc(F)cc2)cc1
inactive: [1] | [19] | [3] | [4] | [5] | [6] | [7] | [20] | [8] | [9] | [10] | [11] | [12] | [13] | [14] | [16] | [17] | [18]

CCCCc1nc2cccnc2n1Cc1ccc(-c2ccccc2-c2nnn[nH]2)cc1
inactive: [1] | [19] | [4] | [5] | [6] | [7] | [20] | [8] | [9] | [10] | [11] | [12] | [13] | [14] | [16] | [17] | [18]
active: [3] 6.21 µM
